Measured values taken from PubChem BioAssay (NCI).
About 83,000 compounds went through this panel and 20% of them were active in at least one assay; those are over-represented in the sample as a whole.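 For each line, cells grew in 96-well plates with the test compound present at a single concentration for 48 hours.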 Active and inactive are the calls of the source. The calls were made as follows: active = growth percent below 10; inactive = the rest.

Legend:
Assay in all cases: NCI-60 one-dose screen, 48 h (100 = growth as untreated, 0 = no growth, -100 = all killed)
[1] = tested on: NCI-H23 lung; settings: 10 µM unless noted
[2] = tested on: NCI-H226 lung; settings: 10 µM unless noted
[3] = tested on: NCI-H322M lung; settings: 10 µM unless noted
[4] = tested on: HOP-62 NSCLC; settings: 10 µM unless noted
[5] = tested on: NCI-H460 lung; settings: 10 µM unless noted
[6] = tested on: HOP-92 NSCLC; settings: 10 µM unless noted
[7] = tested on: NCI-H522 lung; settings: 10 µM unless noted
[8] = tested on: A549/ATCC NSCLC; settings: 10 µM unless noted
[9] = tested on: 786-0 renal; settings: 10 µM unless noted
[10] = tested on: COLO 205 colon; settings: 10 µM unless noted
[11] = tested on: DU-145 prostate; settings: 10 µM unless noted
[12] = tested on: K-562 leukemia; settings: 10 µM unless noted
[13] = tested on: MALME-3M melanoma; settings: 10 µM unless noted
[14] = tested on: MDA-MB-231 breast; settings: 10 µM unless noted
[15] = tested on: RXF 393 renal; settings: 10 µM unless noted
[16] = tested on: SF-268 CNS; settings: 10 µM unless noted
[17] = tested on: SF-295 CNS; settings: 10 µM unless noted
[18] = tested on: SF-539 CNS; settings: 10 µM unless noted
[19] = tested on: UACC-257 melanoma; settings: 10 µM
[20] = tested on: M14 melanoma; settings: 10 µM unless noted

Measured: growth

N#Cc1c(-c2ccccc2)cc(-c2c[nH]c3ccccc23)nc1-c1c[nH]c2ccccc12
inactive: [1] 95.6% | [2] 89.9% | [3] 105% | [4] 92.7% | [5] 106% | [6] 92.1% | [7] 97.1% | [8] 98.7% | [9] 102% | [10] 108% | [11] 108% | [12] 101% | [13] 99.8% | [14] 92.6% | [15] 95% | [16] 96.1% | [17] 96.4% | [18] 98.6% | [19] 107% | [20] 101%

O=C(CSc1nnc(-c2ccc(Cl)cc2)n1-c1ccccc1)Nc1ccc(F)cc1
inactive: [1] 82.3% | [2] 96.1% | [3] 80.3% | [4] 75.2% | [5] 40.8% | [6] 99.2% | [7] 71.8% | [8] 57.3% | [9] 68.1% | [10] 96.6% | [11] 93% | [12] 92.4% | [13] 80.1% | [14] 49.4% | [15] 82.9% | [16] 79.7% | [17] 65.5% | [18] 60% | [19] 98.8%

CCC(CC)n1c(=O)c(SC2=NC3C(NN2)N(CC)C(=O)N3CC)c(C(=O)O)c2ccccc21 (centres undefined)
active: [5] 3.21% | [7] -45% | [10] -53.4% | [18] 3.93%
inactive: [1] 11.7% | [2] 36.1% | [3] 54.7% | [4] 33.6% | [6] 21.7% | [8] 36.5% | [9] 27.9% | [11] 16.2% | [12] 11.1% | [13] 68.1% | [14] 19.1% | [15] 13.4% | [16] 52.4% | [17] 22.3% | [19] 59.9% | [20] 16%

Cc1[nH]nc2ccc(-c3nc4cnc(N5CCN(C)CC5)cn4c3Nc3ccc(F)cc3Br)cc12
active: [9] 4.67% | [12] 5.31% | [14] 8.94% | [18] -54.9%
inactive: [1] 80.4% | [2] 87.9% | [3] 63.3% | [4] 67.1% | [5] 69.6% | [6] 61.5% | [7] 67.6% | [8] 58.7% | [10] 36.7% | [11] 51.8% | [13] 76.8% | [15] 63.3% | [16] 75.8% | [17] 66.3% | [19] 78.8%

Oc1ccc(CSc2nnc(-c3ccc(Oc4ccccc4)cc3)o2)c2cccnc12
active: [4] 9.54% | [5] 3.07% | [8] 9.22% | [9] -11.5% | [12] 9.13% | [17] 1.44%
inactive: [1] 31.3% | [2] 71.8% | [3] 36.7% | [6] 33.7% | [7] 40.1% | [10] 78.2% | [11] 45.6% | [13] 70.8% | [14] 45.5% | [15] 60.6% | [16] 28.8% | [18] 31.6% | [19] 45.1%

Cc1nn(-c2ccccc2)cc1/C=N/Nc1nc(Nc2ccccc2)nc(Nc2ccc(S(N)(=O)=O)cc2)n1
inactive: [17] 10.7% | [19] 55.3%
active: [1] -14.9% | [2] -59.2% | [3] 9.11% | [4] 9.43% | [5] -35.9% | [6] -13% | [7] 0.777% | [8] -28.7% | [9] -47.6% | [10] -22% | [11] 9.14% | [12] 9.56% | [13] -25.6% | [14] -20.8% | [15] -20.4% | [16] -7.97% | [18] -71.1%

Brc1cccc(/C=N/Nc2nc(N/N=C/c3cccc(Br)c3)nc(N3CCOCC3)n2)c1
active: [13] -54% | [15] -68%
inactive: [1] 43.1% | [2] 43.3% | [3] 52.8% | [4] 52.3% | [5] 41.2% | [6] 63.8% | [7] 33.6% | [8] 42.6% | [9] 24.5% | [10] 23.8% | [11] 27.3% | [12] 14.5% | [14] 66.1% | [16] 68.4% | [17] 29.1% | [18] 56.4% | [19] 35.9%

O=C(NCCCNc1cc(-c2cn(-c3ccccc3)nc2-c2cccc(O)c2)ccn1)Nc1cc(C(F)(F)F)cc(C(F)(F)F)c1
inactive: [1] 83.2% | [2] 79.6% | [3] 90.3% | [4] 78.2% | [5] 61.3% | [6] 52% | [7] 89.5% | [8] 67.1% | [9] 63.2% | [10] 80.4% | [11] 95.8% | [12] 50.7% | [13] 67% | [14] 66.8% | [16] 60.6% | [17] 45.3% | [18] 74.9% | [19] 82.3%
active: [15] 8.69%
